These results are taken from PubChem BioAssay (NCATS).

Experiment [1] is described as follows: Primary qHTS for small molecule stabilizers of the endoplasmic reticulum resident proteome: Secreted ER Calcium Modulated Protein (SERCaMP) assay (AID 1508630). The essentials: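 The SH-SY5Y reporter protocol was run at 3 concentrations up to 38.3 uM (primary) or 11 concentrations (follow-up): 16 h compound, 100 nM thapsigargin for 4 h, then extracellular luciferase luminescence.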
(In general: In qHTS, concentration-response curves come from the screen itself.)

The target in experiment [2] is Calcium and integrin-binding protein 1 (Homo sapiens) (UniProt Q99828). In words: Primary qHTS for Identification of Calcium Integrin Binding Protein 1 (CIB1) Competitor (AID 1508620).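 Further: GST tagged CIB1 binding a fluorescein labelled alphaIIb integrin peptide tracer; top concentration of the series differs between compounds.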 Summed up:
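CIB1-GST (1 uM final) and compound incubated 15 min at room temperature before adding FITC-alphaIIb peptide tracer (100 nM final). Competition for binding read by fluorescence polarization (ex 480, em 540) after another 15 min at room temperature.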

Experiment [3] has as its target Catechol O-methyltransferase (Homo sapiens) (UniProt P21964). Nature of the experiment: Confirmatory Screen for Target Class Profiling of Small Molecule Inhibitors of Methyltransferases (AID 1745852; calls by dose curve; further: potency means the concentration at half of the fitted maximal effect). The following applies: MTase-Glo luminescence, SAH detection, recombinant enzyme; measured here: COMT max response; stronger effect = lower value.
The target in experiment [4] is Guanidinoacetate N-methyltransferase (Homo sapiens) (UniProt Q14353). The experiment is described as above. The following applies: activity change, negative = inhibition: at 57.3 µM (top of the series).
For experiment [5], the target named is Nicotinamide N-methyltransferase (Homo sapiens) (UniProt P40261). The experiment is described as above. The following applies: MTase-Glo luminescence, SAH detection, recombinant enzyme; measured here: NNMT max response; stronger effect = lower value.
Chain of Nicotinamide N-methyltransferase (Homo sapiens) (P40261 whole entry, looked up, the tested form may be a part): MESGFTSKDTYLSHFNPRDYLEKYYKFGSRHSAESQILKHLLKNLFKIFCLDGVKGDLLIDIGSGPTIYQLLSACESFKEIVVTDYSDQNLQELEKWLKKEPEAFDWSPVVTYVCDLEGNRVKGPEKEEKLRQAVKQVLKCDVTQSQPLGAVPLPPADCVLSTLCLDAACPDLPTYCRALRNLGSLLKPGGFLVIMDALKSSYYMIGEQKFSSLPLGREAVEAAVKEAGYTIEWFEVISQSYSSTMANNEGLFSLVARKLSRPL
A short description of experiment [6]: Primary qHTS for inhibitors of nuclear receptor binding SET domain protein 2 (NSD2) in an isogenic RCH-ACV NSD2 p.E1099K mutant (9B) (AID 1645876). Further: potency means the concentration at half of the fitted maximal effect; nearly all actives have a fitted effect of over 70% in size.
Experiment [7] in a line: Primary qHTS for inhibitors of nuclear receptor binding SET domain protein 2 (NSD2) in an RCH-ACV wild type WT cells (2C) (AID 1645877). Further: potency means the concentration at half of the fitted maximal effect; nearly all actives have a fitted effect of over 70% in size.

Results filed as inconclusive are left out. Where a call stands in place of a potency, no number is given. Calls of active or inactive are those of the source. Unless noted, the call rests on the fitted dose curve; in most records, active means well fitted curve in the direction sought with a large enough effect; inconclusive means small, poorly fitted or top-dose-only effect, or another doubt; inactive means no such curve, though single readings can be large; an effect the other way counts as inactive or inconclusive.

Chain of Calcium and integrin-binding protein 1 (Homo sapiens) (Q99828 whole entry, looked up): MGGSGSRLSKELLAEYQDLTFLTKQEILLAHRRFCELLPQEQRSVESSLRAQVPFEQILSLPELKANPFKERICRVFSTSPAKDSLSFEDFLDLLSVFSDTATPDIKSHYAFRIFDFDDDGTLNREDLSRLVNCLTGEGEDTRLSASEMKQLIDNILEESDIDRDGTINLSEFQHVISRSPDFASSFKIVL
Chain of Catechol O-methyltransferase (Homo sapiens) (P21964 whole entry, looked up): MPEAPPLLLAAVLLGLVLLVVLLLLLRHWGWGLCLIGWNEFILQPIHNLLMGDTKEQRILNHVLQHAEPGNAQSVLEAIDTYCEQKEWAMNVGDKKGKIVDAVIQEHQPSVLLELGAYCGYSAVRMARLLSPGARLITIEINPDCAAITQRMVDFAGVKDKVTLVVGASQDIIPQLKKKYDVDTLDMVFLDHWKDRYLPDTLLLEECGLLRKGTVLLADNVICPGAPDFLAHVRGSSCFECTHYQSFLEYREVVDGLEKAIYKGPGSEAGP

`COC(=O)[C@@H]1[C@H]2C[C@@H]3c4[nH]c5ccccc5c4CCN3C[C@@H]2CC[C@@H]1O`: the outcome in experiment [1] is “inactive”.

For the compound `COc1cc2c(Nc3ccc(Cl)c(Cl)c3F)ncnc2cc1OCC1C[C@@H]2CN(C)C[C@H]2C1`, the Potency result in experiment [2] is “inactive”. Also, the outcome in experiment [1] was “inactive”. Further, the activity is -71.6% in experiment [3] and -56.2% in experiment [5]. Also, the Potency in experiment [4] is 21.5 µM (active).

Turning to `C=C[C@@H]1CN2CCC1C[C@H]2[C@H](O)c1ccnc2ccc(OC)cc12` (some centres not stated), the outcome in experiment [1] was “inactive”.

As for `CCC(C(=O)O)C1CCC(C)C(C(C)C(O)C(C)C(=O)C(CC)C2OC3(C=CC(O)[C@@]4(CC[C@](C)(C5CC[C@@](O)(CC)C(C)O5)O4)O3)C(C)CC2C)O1` (some centres not stated), the Potency result in experiment [2] was “inactive”. In addition, the outcome in experiment [1] was “inactive”. Moreover, the Potency is 0.468 µM (active) in experiment [6] and 0.417 µM (active) in experiment [7].

Turning to `N#Cc1c(NC(=O)c2cccc3ccccc23)sc2c1CCCC2`, in experiment [2], the Potency result was “inactive”. The outcome in experiment [1] was “inactive”. For the same compound, the Potency in experiment [6] and in experiment [7] was 0.263 µM (active) in each case.

Turning to `COc1cc(C(=O)NC2CCN(C)CC2)ccc1Nc1ncc2c(n1)N(C1CCCC1)CCC(=O)N2C(C)C`, the Potency entry in experiment [2] was “inactive”. The outcome in experiment [1] was “inactive”. Further, the Potency in experiment [6] was 13.2 µM (active); in experiment [7] it was 10.5 µM (active).

For the compound `CC(=O)N1CCN(c2ccc(OCc3nn(C)c(C)c3-c3cccc4c(CCCOc5cccc6ccccc56)c(C(=O)O)n(Cc5cccnc5)c34)cc2)CC1`, the outcome in experiment [1] is “inactive”.

Take `Cc1cnc(NC(=O)Nc2cc(Br)c(C)cc2OC[C@@H]2CNCCO2)cn1`: the Potency entry in experiment [2] is “inactive”. Besides, the outcome in experiment [1] was “inactive”. Moreover, the Potency in experiment [6] was 1.05 µM (active); in experiment [7], 0.934 µM (active).

Take `CC(N[C@H]1CCCC[C@H]1NC(=O)c1ccc(Cl)cc1)c1cccc2ccccc12` (some centres not stated): in experiment [2], the Potency result was “inactive”. Further, the outcome in experiment [1] is “inactive”. In addition, the Potency in experiment [6] and in experiment [7] was 6.61 µM (active) each time.

Take `O=C(CCCCCCC(=O)Nc1cccnc1)NO`: in experiment [2], the Potency result was “inactive”. Further, in experiment [1], the outcome is “inactive”. Further, the Potency was 4.17 µM (active) in experiment [6] and 3.32 µM (active) in experiment [7].
